biological target: von Willebrand factor (VWF) (Homo sapiens, UniProt P04275 P04275:764-2813); test: filter; binding decreased; details: tags: Haematologic Technologies Inc. (factor VIII free); label: 5'-32P; ssRNA; 2'-F pyrimidines
Protocol: Dissociation constants (Kd) of each truncate were determined using double-filter nitrocellulose filter binding assays (Pergolizzi et al, Blood 108:862-869 (2006)). All binding studies were performed in binding buffer F (20 mM HEPES, pH 7.4, 150 mM NaCl, 2 mM CaCl₂, and 0.1% BSA) at 37° C. Human purified VWF (with factor VIII and factor VIII free) was purchased from Haematologic Technologies Inc. (Essex Junction, VT) and used in the double-filter nitrocellulose filter binding assay to determine the Kd of individual clones. Briefly, RNA was dephosphorylated using bacterial alkaline phosphatase (Gibco BRL, Gaithberg, Md.) and end-labeled at the 5′ end with T4 polynucleotide kinase (New England Biolabs, Beverly, Mass.) and [γ³²P] ATP (Amersham Pharmacia Biotech, Piscataway, N.J.). Direct binding was performed by incubating ³²P—RNA with VWF in physiological buffer+1 mg/ml BSA at 37° C. for 5 min. The fraction of the nucleic acid-protein complex which bound to the nitrocellulose membrane was quantified with a phosphoimager (Molecular Dynamics, Sunnyvale, Calif.).

Sequence	binding signal [% Bmax]
GGGAGGACGAUGCGGUGGACGAACUGCCCUCAGCUACUUUCAUGUUGCUGACGCACAGACGACUCGCUGAGG	50
GGGAGGACGAUGCGGUGGACGAACUGCCCUCAGCUACUUUCAUGUUGCUGACGCACAGA	22
GGGAGGACGAUGCGGUGGACGAACUGCCCUCAGCUACUUUCAUGUUGCUGACGCACAGACGACUCGCUG	50
GGGAGGAACUGCCCUCAGCUACUUUCAUGUUGCUGACGCACAGACGACUCGCUG	45
GGGAGGACGAACUGCCCUCAGCUACUUUCAUGUUGCUGACGCACAGACGACUCGCUG	58
GGGAGGACGAUGCGGUGGACGAACUGCCCUCAGCUACUUUCAUGUUGCUGACGCACAGACAGC	36
GGGAGGACGAUGCGGUGGACGAACUGCCCUCAGCUACUUUCAUGUUGCUGACGCACAGACGACUCG	28

Source: US20120264815, “REVERSIBLE PLATELET INHIBITION” (DUKE UNIVERSITY, published 2012)
